A selection: hits, their analogues and other compounds. The true share with any hit is near 2.4%.
D2 antagonist – antagonists of human D2 dopamine receptor; HEK293 TREx D2 cells, calcium flux, dopamine EC80; P14416; 340,000 tested, 2% active; inhibition, % at 10 µM; AID 485344; in the data active = inhibition above about 30%; inactive = below that, where a call was filed
Target sequence (P14416 whole entry, looked up): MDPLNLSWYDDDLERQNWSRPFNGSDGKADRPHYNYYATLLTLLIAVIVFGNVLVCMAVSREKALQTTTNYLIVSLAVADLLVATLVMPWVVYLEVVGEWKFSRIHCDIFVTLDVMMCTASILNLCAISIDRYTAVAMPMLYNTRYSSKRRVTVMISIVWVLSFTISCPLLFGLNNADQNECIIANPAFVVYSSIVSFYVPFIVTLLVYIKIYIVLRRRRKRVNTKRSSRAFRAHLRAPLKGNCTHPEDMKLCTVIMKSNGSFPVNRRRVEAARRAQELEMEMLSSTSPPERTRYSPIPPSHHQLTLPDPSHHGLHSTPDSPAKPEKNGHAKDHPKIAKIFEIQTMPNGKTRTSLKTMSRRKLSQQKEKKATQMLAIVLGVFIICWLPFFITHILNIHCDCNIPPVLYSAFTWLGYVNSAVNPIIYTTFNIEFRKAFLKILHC
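Tetracycline-induced HEK293 T-REx cells expressing D2 force-coupled to calcium signalling were dye-loaded, exposed to compound for 180 s, then challenged with an EC80 of dopamine; calcium flux was followed kinetically for a further 180 s.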
D2 ag-1 – agonists of human D2 dopamine receptor; 340,000 tested, 0.53% active; HEK293 T-REx D2 cells, calcium flux agonist mode; P14416; activation, % at 2 µM; AID 485358;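 active = activation over 3 SD above normal in the single-dose calcium agonist read, cut at about 30% in these data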
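Tetracycline-induced HEK293 Trex cells with D2 receptor force-coupled to calcium signaling, plated overnight at 30 C and loaded with no-wash calcium dye. Calcium flux read kinetically for 180 s after compound addition; responses flag agonists.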
D2 PAM-1 – positively modulates the human D2 dopamine receptor allosterically | HEK293 T-REx D2, calcium flux, EC20 dopamine potentiation | potentiation, % at 10 µM | 340,000 tested, 0.34% active;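 active = potentiation over 3 SD above the plate norm, cut at about 30% in these data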
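Tetracycline-induced Hek293 Trex D2 cells, force-coupled to calcium, loaded with no-wash calcium dye. Compound added with 180 s kinetic read for agonism, then EC20 dopamine and a further 180 s read for potentiation.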
D2 PAM-2 – potentiates the human D2 dopamine receptor allosterically; potentiation, % (concentration not given with the values); 360,000 tested, 0.23% active; P14416; DiscoveRx D2 beta-arrestin cells, luminescence, 90 min; 100% = 57 uM dopamine signal; AID 624464; in the data active = potentiation above about 50%; inconclusive = mostly about 30% to 49%
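D2 cells co-treated with compound plus 50 nM dopamine (EC20) for 90 min at 37 deg C to detect potentiation. Beta-arrestin recruitment was read as enzyme-fragment luminescence after 1 h at ambient temperature. Full response was set by 57 uM dopamine.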
D2 ag-2 – activates the human D2 dopamine receptor; DiscoveRx PathHunter D2 beta-arrestin, luminescence, 90 min; 100% = 57 uM dopamine signal; activation, % (no concentration beside the values); 360,000 tested, 0.084% active; AID 624465; in the data active = activation above about 40%; inconclusive = between about 15% and that limit
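DiscoveRx PathHunter D2 beta-arrestin cells (2,100/well) attached overnight, then compound-stimulated 90 min at 37 C in HBSS/10 mM HEPES/0.1% Tween-20 buffer; beta-galactosidase complementation read by luminescence after 1 h at ambient temperature. Dopamine 57 uM final (EC100) as control.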
Large screens that a line does not name were inactive.

CCOC(=O)C1CCCN(C(=O)CSc2ccccc2)C1 (stereo unspecified)	none
COc1cc(/C=N/NC(=O)c2ccc(N(C)S(=O)(=O)c3ccccc3)cc2)cc(OC)c1OC	none
Cc1ccc(-c2nn(-c3ccccc3)cc2CNCc2ccccc2)cc1	D2 antagonist 51
COc1cccc(C(=O)NCC2CCCN(C3CCCCC3)C2)c1OC (stereo unspecified)	D2 antagonist 57.2
CC12CN3CC(C)(CN(C1)C3c1ccc([N+](=O)[O-])o1)C2 (stereo unspecified)	D2 antagonist 32
COc1ccc(-c2noc(CSc3nnc(-c4ccncc4)n3-c3ccc(C)c(C)c3)n2)cc1	none (no result: D2 antagonist, D2 PAM-2, D2 ag-2)
Cc1sc2ncnc(SCC(=O)NC3CCCC3)c2c1C	D2 antagonist 32 (no result: D2 PAM-1)
CC(=O)Oc1ccc(N2C(=O)C3C4C=CC(CC4)C3C2=O)cc1[N+](=O)[O-] (stereo unspecified)	D2 antagonist 62.2
COc1ccc(CCNC(=O)Cn2nnc(C(=O)Nc3ccc(Br)cc3)c2N)cc1OC	D2 PAM-1 56
COc1cccc(/C=N/NC(=O)CNC(=O)c2ccncc2)c1O	D2 PAM-1 65
Cc1ccc(-c2cc(C(F)(F)F)n3nc(C(=O)Nc4sc5c(c4C#N)CCC(C)C5)cc3n2)cc1 (stereo unspecified)	none (no result: D2 antagonist, D2 PAM-2, D2 ag-2)
COc1ccc(OC)c(N2CC(O)(c3cccs3)[N+]3=C2SCCC3)c1 (stereo unspecified)	D2 antagonist 40
COc1ccc(C(=O)C2CCCN(C/C=C/c3ccccc3OC)C2)c(OC)c1 (stereo unspecified)	D2 antagonist 85.6
COc1ccc(S(=O)(=O)N(C)C)cc1NC(=O)CCCSc1ccccc1	D2 antagonist 48 (no result: D2 PAM-1)
Cc1cc(C)n2nc(-c3cccnc3)nc2n1	none
NC(=O)c1cccnc1	D2 antagonist 40.4
Cc1ccc(OCc2ccoc2C(=O)O)cc1C	D2 antagonist 30.2
Cc1ccc(NC(=O)Cn2c(=O)n(-c3ccc(C)cc3)c(=O)c3ccc(C(=O)NCc4ccccc4Cl)cc32)cc1	none (no result: D2 antagonist, D2 PAM-2, D2 ag-2)
COc1ccc(S(=O)(=O)N2CCOCC2)cc1NC(=O)COc1ccccc1OC	none
CCCCCc1cc(=O)oc2c(C(CCN3CCN(c4ccccc4)CC3)c3ccc(N(C)C)cc3)c(OC)cc(OC)c12 (stereo unspecified)	none
c1cc2c(cc1Cn1cnnn1)OCO2	none
CCn1cc(C(=O)N(C)c2ccc(C(C)C)cc2)c2cc(OC)c(OC)cc2c1=O	none (no result: D2 antagonist, D2 PAM-2, D2 ag-2)
C=CCNc1nc(N2CCCCC2)c(C#N)c2c1CN(Cc1ccccc1)CC2	D2 antagonist 72.4
OC(COc1ccccc1CNCc1cccnc1)CN1CCc2ccccc2C1 (stereo unspecified)	none
Cc1cccc2cc(C#N)c(SCC(=O)N3CC(=O)Nc4ccccc43)nc12	D2 antagonist 34
COc1ccccc1N1CCN(C(=O)C2CCN(S(=O)(=O)Cc3ccccc3)CC2)CC1	none (no result: D2 antagonist, D2 PAM-2, D2 ag-2)
COc1cccc(C(=O)NC(=S)Nc2ccc(N3CCCC3)cc2)c1	D2 antagonist 57
Cn1cccc1-c1cc(C(=O)N/N=C/c2cc(Br)ccc2O)[nH]n1	none (no result: D2 antagonist, D2 ag-1, D2 PAM-1)
COCCCNCCCCOc1ccc(C)cc1[N+](=O)[O-]	none (no result: D2 antagonist, D2 ag-1, D2 PAM-1)
COC(=O)c1sccc1S(=O)(=O)N(CC(=O)NCc1ccc(F)cc1)c1ccc(Cl)cc1	none (no result: D2 antagonist, D2 PAM-2, D2 ag-2)
O=C1c2cccc([N+](=O)[O-])c2C(=O)N1CCO	D2 PAM-1 40
CNC(=O)c1cccc(-n2c(C)nc3cccnc32)c1C	none (no result: D2 antagonist, D2 PAM-2, D2 ag-2)
CC(C)Oc1ccc(CNC(=O)c2ccc3c(c2)N(C)CCS3)cc1	D2 antagonist 47
CCOc1ccc(Br)cc1S(=O)(=O)N1CCCC1	D2 antagonist 54
Cc1ccc(NC(=O)NCc2ccccn2)cc1	D2 antagonist 59.3
CCCCOC(=O)c1ccc(NC(=O)C2(c3cccs3)CCOCC2)cc1	none (no result: D2 antagonist, D2 PAM-2, D2 ag-2)
O=C(Oc1ccccc1F)c1ccc2c(=O)n3c(nc2c1)CCC3	D2 antagonist 31.8
O=C(Nc1ccccc1C(F)(F)F)c1noc2c1CCCCC2	none (no result: D2 antagonist, D2 ag-1, D2 PAM-2, D2 ag-2)
CCOc1ccc(CNC(=O)C2CCN(C3=NS(=O)(=O)C(c4ccc(C)cc4)=C3CC)CC2)cc1	none (no result: D2 antagonist, D2 PAM-2, D2 ag-2)
Cc1[nH][nH]c(=O)c1C=NCc1cccnc1	none
CCOc1ccc(C(=O)Nc2nnc(C)s2)cc1OCC	none
CCCOc1ccc(/C=C2\SC(N)=NC2=O)cc1OC	D2 antagonist 66
CC(O)(CS(=O)(=O)c1ccc(Br)cc1)c1ccccc1 (stereo unspecified)	D2 antagonist 31
CCOC(=O)C1CCN(Cc2ccc3ccccc3c2)CC1	none
Cc1cccc(NC(=O)Cn2nnc(C(=O)NCc3ccco3)c2N)c1	D2 antagonist 34
Cc1ccc(/C=C/C(=O)c2ccc([N+](=O)[O-])o2)cc1	D2 PAM-2 54
CC(C)(O[C@@H]1O[C@H](CO)[C@@H](O)[C@H](O)[C@H]1O)[C@H]1Cc2cc3ccc(=O)oc3cc2O1	none
Cc1ccnn1CC(=O)N/N=C/c1c[nH]c2ccccc12	none
COc1cccc(-n2cc(C(=O)Nc3cccc(C(F)(F)F)c3)c3ccccc3c2=O)c1	none (no result: D2 antagonist, D2 PAM-2, D2 ag-2)
Cc1nc(N2CCOCC2)[nH]c(=O)c1C(O)C(Cl)(Cl)Cl (stereo unspecified)	D2 antagonist 48
Cc1ccc(-c2cn(-c3ccc(Cl)cc3)c(S(=O)(=O)CC(=O)Nc3ccccc3)n2)cc1	none (no result: D2 antagonist, D2 PAM-2, D2 ag-2)
CCOC(=O)c1sc(NC(=O)c2ccncc2)c(C#N)c1C	D2 PAM-1 31, D2 PAM-2 inconclusive
Cc1sc2ncnc(N3CCN(CCOc4ccc(Cl)cc4)CC3)c2c1C	D2 antagonist 35.5
Cc1cc(NC(=O)COCc2cc(-c3ccc(F)cc3)on2)ccc1Br	none (no result: D2 antagonist, D2 PAM-2, D2 ag-2)
CCOC(=O)CN(C(=O)CSc1nnc2c(n1)[nH]c1ccccc12)c1ccccc1	none
Cc1ccc(-c2nc(CSCC(=O)N3CCN(c4ccccn4)CC3)c(C)o2)cc1	D2 ag-1 37
Cc1nc2ccc(Cl)cc2nc(C)/c1=N\O	D2 PAM-2 83.1
COc1ccc(OC)c2sc(N3CCN(C(=O)c4ccc5c(c4)CCCC5)CC3)nc12	none (no result: D2 antagonist, D2 PAM-2, D2 ag-2)
Cc1ccc(NC(=O)C2CCN(C(=O)c3cnn(-c4ccccc4)c3-n3cccc3)CC2)cc1C	none (no result: D2 antagonist, D2 PAM-2, D2 ag-2)
CCCCCN1CC(O)=C(c2nc3ccccc3[nH]2)C1=N	D2 antagonist 39

Screens (PubChem BioAssay)
